Experimental findings from PubChem BioAssay (NCI) are described below.

Structures are written as SMILES. Compounds without any hit were thinned out: in the full panel of roughly 83,000, 20% have a hit.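 Testing used 96-well plates and a 48-hour single-concentration exposure. Example: -40 means 40% of the starting cells died.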 A number with no mark means an inactive call. Activity calls are given as the source filed them. The calls were made as follows: active = growth percent below 10; inactive = the rest.

Holding throughout (experiment): NCI-60 one-dose screen, 48 h (100 = growth as untreated, 0 = no growth, -100 = all killed)
Holding throughout (conditions): 10 µM unless noted

Assay [1] concerns NCI-H23 lung.
For assay [2], the system named is NCI-H226 lung.
Assay [3] relates to NCI-H322M lung.
Assay [4] deals with HOP-62 NSCLC.
Assay [5] has as its system NCI-H460 lung.
In assay [6] the test system is HOP-92 NSCLC.
In assay [7] the test system is NCI-H522 lung.
Assay [8] relates to A549/ATCC NSCLC.
Assay [9] deals with 786-0 renal.
For assay [10], the system named is COLO 205 colon.
The test system of assay [11] is DU-145 prostate.
Assay [12] relates to K-562 leukemia.
Assay [13] deals with MALME-3M melanoma.
For assay [14], the system named is MDA-MB-231 breast.
The test system of assay [15] is RXF 393 renal.
Assay [16] concerns SF-268 CNS.
For assay [17], the system named is SF-295 CNS.
For assay [18], the system named is SF-539 CNS.
In assay [19] the test system is UACC-257 melanoma.
In assay [20] the test system is M14 melanoma.

In the case of `COc1ccc(-c2cc(-c3cccnc3)nc3sc4c(N)c(C(C)=O)c(-c5ccccc5)nc4c23)cc1OC`, the growth was 66.7% in assay [1]; 94.3% in [2]; 90.5% in assay [3]; 76.5% in assay [4]; 78% in assay [5]; 61.9% in [6]. Also, the growth in assay [7] was 56.6%; in assay [8], 69%; in assay [9], 68.9%; in assay [10], 94.8%; in [11], 80.9%; in assay [12] it was 32.3%. For the same compound, the growth is 93.3% in assay [13]; 51.5% in assay [14]; 50.1% in [15]; 69.6% in assay [16]; 48.7% in assay [17]; 52.8% in [18]. The growth in assay [19] is 92.3%; in [20] it was 104%.

Regarding `COC(=O)/C=C1/SC(=NCc2ccccc2)N(CCc2c[nH]c3ccccc23)C1=O`, the growth is 87.2% in assay [1]; 109% in [2]; 98.9% in [3]; 102% in assay [4]; 91.8% in assay [5]; 74.6% in assay [6]. For the same compound, the growth in assay [7] is 77.1%; in assay [8], 93.1%; in assay [9] it was 89.4%; in [10], 98.7%; in assay [11] it was 72.5%; in assay [12] it was 48.5%. The growth in assay [13] was 108%; in [14], 91%; in [15], 81.9%; in [16] it was 90.3%; in assay [17], 89.9%; in assay [18], 105%. Further, the growth in [19] is 81.6%; in [20] it was 80.5%.

Turning to `O=C(/C=C/c1ccccc1)c1ccc(-n2cc(CN3CCN(c4cc5c(cc4F)c(=O)c(C(=O)O)cn5C4CC4)CC3)nn2)cc1`, the growth in assay [1] was 79.7%; in assay [2], 73%; in assay [3] it was 84.4%; in [4], 79.6%; in assay [5], 76.1%; in [6] it was 79.6%. In addition, the growth in assay [7] was 80.1%; in [8], 88.9%; in [9], 54.2%; in [10], 108%; in assay [11] it was 76.3%; in assay [12], 56%. For the same compound, the growth was 91.2% in assay [13]; 89.4% in assay [14]; 58.3% in assay [15]; 70.4% in assay [16]; 91.7% in [17]; 69% in assay [18]. For the same compound, the growth was 91% in assay [19] and 84.4% in [20].

On to `N=C(N)c1ccc(-c2ccc(-c3cc(Cl)cc(Cl)c3)s2)s1`, for which the growth was -49.5% (active) in assay [1]; 90.8% in assay [2]; -44.7% (active) in assay [3]; -28.3% (active) in assay [4]; -33.9% (active) in assay [5]; 50.2% in assay [6]. The growth in assay [7] is -70.6% (active); in assay [8], -52.8% (active); in assay [9] it was -74.5% (active); in assay [10] it was -75.4% (active); in assay [11], -72.2% (active); in [12], -52.5% (active). Besides, the growth was -13.1% (active) in assay [13]; -55.1% (active) in [14]; -84.2% (active) in [15]; -43.8% (active) in [16]; -69.8% (active) in assay [17]; -60.6% (active) in [18]. Moreover, the growth in assay [19] was -46.3% (active); in assay [20] it was 1.55% (active).

In the case of `COc1ccc(/C=C2\CN(C(=O)C(Cl)Cl)C/C(=C\c3ccc(OC)c(OC)c3)C2=O)cc1OC`, the growth was -51.8% (active) in assay [1]; 42.8% in assay [2]; 30% in assay [3]; 34.3% in [4]; -51.9% (active) in assay [5]; -7.03% (active) in assay [6]. In addition, the growth is -14.1% (active) in assay [7]; 4.8% (active) in [8]; -94.9% (active) in assay [9]; -2.98% (active) in assay [10]; -16% (active) in assay [11]; 4.57% (active) in [12]. For the same compound, the growth in assay [13] is -70.9% (active); in assay [14] it was 7.12% (active); in assay [15] it was -67.1% (active); in [16], 17.8%; in assay [17], -39.6% (active); in [18] it was -23.8% (active). The growth was 18.4% in assay [19] and -72.6% (active) in assay [20].

`CNCCCNc1nc2ccccc2c2c(=O)c3cc(Cl)ccc3sc12`: the growth in assay [1] was 70.1%; in assay [2] it was 101%; in assay [3] it was 70.4%; in assay [4], 60.5%; in assay [5], -70.5% (active); in [6] it was 9.37% (active). Also, the growth in assay [7] was 17.6%; in assay [8], 17.8%; in assay [9] it was 52.7%; in assay [10], -84.4% (active); in assay [11] it was -8.94% (active); in assay [12], -70.1% (active). Moreover, the growth was 17.6% in assay [13]; -58.8% (active) in [14]; 61.1% in assay [15]; 53.8% in assay [16]; 62.6% in assay [17]; 70.8% in [18]. Also, the growth in assay [19] was 92.8%; in assay [20] it was -57.2% (active).

With `C=CCN=c1sc(-c2ccc3ccccc3c2)cn1NC(=O)c1cc2ccc1CCc1ccc(cc1)CC2`, the growth in assay [1] was 55.8%; in [2], 75.2%; in assay [3] it was 97.6%; in [4] it was 75.2%; in assay [5], 52.3%; in assay [6], 59.6%. Also, the growth in assay [7] is 76.4%; in assay [8] it was 56.1%; in [9], 70.1%; in assay [10], 44.5%; in assay [11] it was 75%; in assay [12], 35%. In addition, the growth in assay [13] is 76.7%; in assay [14] it was 92.9%; in assay [15], 74.1%; in assay [16], 62.3%; in assay [17], 46%; in assay [18], 77.9%. Also, the results for the growth in [19] and in assay [20] were 48.7% and 75.6%, respectively.
